Only some compounds are listed: those with a hit (about 0.99% of all), similar ones and a draw of the others.
NS1 function inh: influenza NS1 inhibition | Potency, µM (highest dose often 46.1 µM) | 270,000 tested, 0.4% active; calls by dose curve; note: actives are rising curves; nearly all actives have a fitted effect of over 50% in size
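S. cerevisiae expressing influenza A NS1, grown in glucose, washed, then diluted 1:100 into pH 6.0 -URA galactose medium with 23 nl compound. Growth recovery read as OD600; NS1-free strain serves as control.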
AmpC inh no detg: blocks E. coli AmpC beta-lactamase in detergent-free assay; 330,000 tested, 0.52% active; Potency, µM (top dose mostly 57.1 µM), actives largely listed as inhibitors; AmpC nitrocefin hydrolysis, absorbance 480 nm, 0.0001% Triton; AID 485341; note: nearly all actives have a fitted effect of over 20% in size
Target sequence (P00811 whole entry, looked up): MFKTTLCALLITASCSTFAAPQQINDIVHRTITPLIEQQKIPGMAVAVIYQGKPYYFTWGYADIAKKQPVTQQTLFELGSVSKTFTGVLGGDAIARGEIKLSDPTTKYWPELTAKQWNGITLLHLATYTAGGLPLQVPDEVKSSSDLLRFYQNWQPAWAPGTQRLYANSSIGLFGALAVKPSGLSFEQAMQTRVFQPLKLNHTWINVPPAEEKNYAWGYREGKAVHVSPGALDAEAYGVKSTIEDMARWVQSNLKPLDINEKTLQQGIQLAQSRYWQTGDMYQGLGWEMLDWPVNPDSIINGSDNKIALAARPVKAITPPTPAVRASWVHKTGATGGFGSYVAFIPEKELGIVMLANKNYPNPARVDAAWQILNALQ
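20 mM phosphate pH 7.0 + 0.01% (detergent screen) or 0.0001% Triton X-100; 5.3 nM AmpC reagent; cpd preinc 15 min RT; nitrocefin (800 uM stock) to start; A480 q20 s × 4 min; Activity was normalised to no-enzyme and no-compound control wells.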
AMA1 RON2 block: inhibitors of Plasmodium falciparum AMA1-RON2 interaction; AlphaScreen AMA1-biotinylated RON2 peptide binding; Potency, µM (titrated, usually from 58.2 µM), hits mostly inhibitors; 360,000 tested, 0.2% active; AID 720542; note: nearly all actives have a fitted effect of over 45% in size
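AMA1 (3D7) with his tag at 25 nM final met compounds first, then biotinylated RON2 peptide at 25 nM; detection used donor plus acceptor beads, 10 µg/mL apiece, read by AlphaScreen after 30 min at room temperature.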
AmpC inh detg: AmpC beta-lactamase inhibition with detergent present | AmpC hydrolysis of nitrocefin, absorbance 480 nm, 0.01% Triton | Potency, µM (series often up to 114 µM), usual class: inhibitors | P00811 | AID 485294 | 370,000 tested, 0.041% active; note: nearly all actives have a fitted effect of over 25% in size
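AmpC (5.3 nM in the dispensed reagent) in 20 mM phosphate pH 7.0 with 0.01% (detergent screen) or 0.0001% Triton X-100 was preincubated with compounds for 15 min at room temperature. Nitrocefin was then added from an 800 uM solution, and hydrolysis was followed at 480 nm.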
SARS PLpro yeast: inhibitors of SARS-CoV papain-like protease in yeast | S. cerevisiae expressing SARS-CoV PLpro, growth rescue | Potency, µM (highest dose often 32.9 µM), actives largely listed as activators | 330,000 tested, 0.19% active; calls by dose curve; note: nearly all actives have a fitted effect of over 55% in size
Large screens that a line does not name were inactive. Unless noted, calls come from the whole dose curve; as a rule, active = well fitted curve in the direction sought with a large enough effect; inconclusive = small, poorly fitted or top-dose-only effect, or another doubt; inactive = no such curve, though single readings can be large; an effect the other way counts as inactive or inconclusive.

CC1CCCCN1C(=O)CSc1nc2ccccc2nc1Cc1ccc(Cl)cc1 (stereo not given)	none (no result: NS1 function inh, AmpC inh no detg, AMA1 RON2 block, SARS PLpro yeast)
Cc1ccc(-n2nc3c(N4CCC(C(=O)NCCc5ccco5)CC4)nnc(C)c3c2C)cc1	none
Cc1cc(=O)n(CC(=O)N2CCN(c3ccc(F)cc3)CC2)c2c1c(C)nn2C	none (no result: NS1 function inh, AmpC inh no detg, AMA1 RON2 block, SARS PLpro yeast)
CCc1nnc2c3ccccc3nc(Nc3ccccc3OC)n12	none (no result: NS1 function inh, AmpC inh no detg, AMA1 RON2 block, SARS PLpro yeast)
COC(=O)c1cc2c(-c3ccccc3)cc3ccccn3c-2c1C(=O)OC	AMA1 RON2 block 17.8µM
COc1ccc(C(=O)c2oc3ccccc3c2NC(=O)COc2cccc(C)c2C)cc1	none (no result: NS1 function inh, AmpC inh no detg, AMA1 RON2 block, SARS PLpro yeast)
Cc1ccccc1NC(=O)Cc1nc(COC(=O)c2ccc(Cl)c(S(N)(=O)=O)c2)cs1	AmpC inh no detg 35.5µM (no result: NS1 function inh)
O=C(NC(=S)N1CCN(c2ccc(C(F)(F)F)cc2[N+](=O)[O-])CC1)c1cccs1	AmpC inh no detg 14.1µM
CCOc1cc(NCc2ccccc2)c2ncn(C(C)C)c2c1	AMA1 RON2 block 25.1µM (no result: NS1 function inh, AmpC inh detg, SARS PLpro yeast)
O=C(CSc1ccc2nnc(-c3ccc(Cl)cc3)n2n1)N1CCc2ccccc21	AmpC inh no detg 6.31µM
Cc1nnc(NC(=O)CCCCCN2C(=O)C3C4C=CC(C4)C3C2=O)s1 (stereo not given)	AmpC inh no detg 6.31µM, AmpC inh detg inconclusive
C/C(=N\Nc1ccccc1)c1c(O)n(-c2ccccc2)c(=O)[nH]c1=O	none
C/C(=N\NC(N)=S)c1ccc(-n2ccnc2)cc1	none
CC1CCCCC1NC(=O)COC(=O)c1c2c(nc3ccccc13)/C(=C/c1ccco1)CC2 (stereo not given)	AmpC inh no detg 15.8µM, AMA1 RON2 block inconclusive, AmpC inh detg inconclusive
NC(=O)c1ccc(NC(=O)COC(=O)c2c3c(nc4ccccc24)/C(=C\c2cccs2)CCC3)cc1	AmpC inh no detg 3.16µM
CC1(OC(=O)CCc2ccccc2)C(=O)C=C2C=C3CCCN3C=C2C1=O (stereo not given)	AMA1 RON2 block inconclusive
COc1ccc(Cl)cc1NC(=O)CSc1nc2c(oc3ccccc32)c(=O)n1Cc1ccco1	none (no result: NS1 function inh, AmpC inh no detg, AMA1 RON2 block, SARS PLpro yeast)
O=C(O)C1=C/C(=C(/c2ccccc2)c2cc(C(=O)O)c(O)c3ccccc23)c2ccccc2C1=O	none (no result: AmpC inh no detg, AMA1 RON2 block, AmpC inh detg, SARS PLpro yeast)
Nc1c2c(nc3sc4c(c13)CCCC4)CCCCC2	AmpC inh no detg 3.98µM
CCC(=O)NC(C)C(c1cccs1)N1CCN(Cc2ccccc2)CC1 (stereo not given)	AmpC inh no detg 44.7µM, AmpC inh detg inconclusive
Cc1cc(C)cc(NC(=O)Cn2cc3c(n2)CCCCC3)c1	none (no result: AMA1 RON2 block)
Cc1cc(C(=O)NNC(=S)NC(=O)/C=C/c2ccccc2Cl)n[nH]1	AmpC inh detg inconclusive, SARS PLpro yeast 10µM
CCc1ccc2c(c1)C(c1ccc(N3CCOCC3)cc1)=NNC(c1ccncc1)=N2	none
O=S1(=O)NC(c2ccccc2)CC(CC2CCCCC2)O1 (stereo not given)	AmpC inh no detg 8.91µM
COc1ccc(NC(=O)CSc2ccc3nc(-c4ccccc4)cn3n2)c(OC)c1	none (no result: NS1 function inh, AmpC inh no detg, AMA1 RON2 block, SARS PLpro yeast)
COc1cc(NC(=O)CN2C(=O)NC(C)(CC(C)C)C2=O)cc(OC)c1 (stereo not given)	AmpC inh no detg 0.891µM
O=c1[nH]c(=S)[nH]c2c1C(c1ccc(Br)cc1)c1c([nH]c(=S)[nH]c1=O)O2	AMA1 RON2 block 35.5µM, AmpC inh detg inconclusive
Cc1nnc(-c2cccc(Br)c2)c2cn(-c3ccccc3)nc12	NS1 function inh inconclusive
CCc1cccc(C)c1NC(=O)COC(=O)c1c2c(nc3ccccc13)/C(=C\c1cccs1)CCC2	none
COc1ccc2nc3cc(Cl)ccc3c(Nc3cc(C(C)C)c(O)cc3C)c2c1	AMA1 RON2 block 15.8µM
C/C(=N\Nc1ccc(Cl)c(Cl)c1)c1ccc(-n2ccnc2)cc1	AmpC inh no detg 14.1µM
CCOc1ccc(-c2cc(NC(=O)Nc3ccc(Cl)cc3)c(C(=O)OC)s2)cc1	none (no result: NS1 function inh, AmpC inh no detg, AMA1 RON2 block, SARS PLpro yeast)
O=C(/C=C/c1ccc([N+](=O)[O-])cc1)Nc1cccc(C(=O)Nc2ccccc2C(=O)O)c1	AmpC inh no detg 35.5µM
COc1ccc(C(=O)NCCn2cc(SCc3cc(C)ccc3C)c3ccccc32)cc1	none (no result: NS1 function inh, AmpC inh no detg, AMA1 RON2 block, SARS PLpro yeast)
Cn1cccc1C(=O)NC(=O)CSc1nc2ccccc2s1	AmpC inh no detg 15.8µM
COc1ccc(-n2ccc(=O)c(C(=O)Nc3ccc(S(=O)(=O)Nc4nccs4)cc3)n2)cc1	AmpC inh detg 50.1µM
CC1(c2cc(F)ccc2F)NC(=O)N(CC(=O)Nc2cccc(S(=O)(=O)N3CCCC3)c2)C1=O (stereo not given)	none (no result: NS1 function inh)

From PubChem
